Outcome and AC50 data for 19 molecules are collected here from PubChem BioAssay (EPA / NIEHS).

Results filed as inconclusive are left out. Some compounds were tested as several samples or in several runs, with calls that do not always agree. Active and inactive are the calls of the source. Rule for the calls: active = hit-call score of the fitted dose curve at least 0.9, where 1 is the maximum; inconclusive = response in the unintended direction; inactive = score below 0.9.

human Adenosine Transporter (Adot), SLC29A1 (gene 2030), sequence (Q99808 whole entry, looked up): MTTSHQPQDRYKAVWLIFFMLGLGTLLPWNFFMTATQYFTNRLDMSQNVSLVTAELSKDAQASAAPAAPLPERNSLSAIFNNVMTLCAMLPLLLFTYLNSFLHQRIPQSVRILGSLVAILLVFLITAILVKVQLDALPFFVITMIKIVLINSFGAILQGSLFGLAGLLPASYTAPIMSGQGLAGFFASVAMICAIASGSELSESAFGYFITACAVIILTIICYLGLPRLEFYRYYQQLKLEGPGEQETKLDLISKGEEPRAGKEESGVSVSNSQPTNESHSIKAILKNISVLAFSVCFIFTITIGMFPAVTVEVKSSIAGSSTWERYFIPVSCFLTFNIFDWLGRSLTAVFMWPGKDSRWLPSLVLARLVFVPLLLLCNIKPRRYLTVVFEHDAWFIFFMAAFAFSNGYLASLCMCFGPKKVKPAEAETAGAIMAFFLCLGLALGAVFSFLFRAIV
Nuclear receptor subfamily 1 group I member 2 (Homo sapiens), sequence (O75469 whole entry, looked up): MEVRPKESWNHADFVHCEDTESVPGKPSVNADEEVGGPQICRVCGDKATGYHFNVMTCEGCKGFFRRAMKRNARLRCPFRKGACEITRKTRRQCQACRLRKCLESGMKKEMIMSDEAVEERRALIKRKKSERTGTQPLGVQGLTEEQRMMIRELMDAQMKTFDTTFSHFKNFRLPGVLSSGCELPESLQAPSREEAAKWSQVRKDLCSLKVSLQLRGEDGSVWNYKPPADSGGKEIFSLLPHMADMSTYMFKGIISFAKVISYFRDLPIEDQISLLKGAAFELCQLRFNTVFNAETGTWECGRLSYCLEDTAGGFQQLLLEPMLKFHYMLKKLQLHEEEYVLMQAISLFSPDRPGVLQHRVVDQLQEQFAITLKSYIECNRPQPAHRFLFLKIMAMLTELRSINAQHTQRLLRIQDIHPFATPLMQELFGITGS
Peroxisome proliferator-activated receptor gamma (Homo sapiens), sequence (P37231 whole entry, looked up): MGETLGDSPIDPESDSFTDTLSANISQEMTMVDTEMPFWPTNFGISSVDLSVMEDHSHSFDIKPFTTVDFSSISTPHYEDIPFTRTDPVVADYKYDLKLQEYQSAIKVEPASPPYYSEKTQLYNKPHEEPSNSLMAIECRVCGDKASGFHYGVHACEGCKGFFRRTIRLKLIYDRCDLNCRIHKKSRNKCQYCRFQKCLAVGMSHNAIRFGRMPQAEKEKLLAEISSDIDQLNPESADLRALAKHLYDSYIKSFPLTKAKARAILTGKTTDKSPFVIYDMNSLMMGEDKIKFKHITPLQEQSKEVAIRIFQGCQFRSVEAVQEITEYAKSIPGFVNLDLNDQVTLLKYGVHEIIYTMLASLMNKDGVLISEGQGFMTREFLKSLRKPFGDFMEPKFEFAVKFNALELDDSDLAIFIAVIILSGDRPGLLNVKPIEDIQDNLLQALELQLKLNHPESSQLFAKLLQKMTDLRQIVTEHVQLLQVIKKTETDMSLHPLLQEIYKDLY

The first test deals with Glucocorticoid receptor (Homo sapiens) (UniProt P04150). The test can be described thus: NVS_NR_hGR: NovaScreen (NVS) Nuclear Receptor Binding Assay for human Glucocorticoid Receptor (GR) (AID 2283363).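 For AC50: activity is loss of specific radioligand binding signal relative to DMSO.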 In short, it runs like this: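 Single-readout cell-free binding: radioligand plus extracted receptor, 16-hour dosing, filter radiodetection; 25 uM duplicate primary, concentration series secondary.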
Glucocorticoid receptor (Homo sapiens), sequence (P04150 whole entry, looked up): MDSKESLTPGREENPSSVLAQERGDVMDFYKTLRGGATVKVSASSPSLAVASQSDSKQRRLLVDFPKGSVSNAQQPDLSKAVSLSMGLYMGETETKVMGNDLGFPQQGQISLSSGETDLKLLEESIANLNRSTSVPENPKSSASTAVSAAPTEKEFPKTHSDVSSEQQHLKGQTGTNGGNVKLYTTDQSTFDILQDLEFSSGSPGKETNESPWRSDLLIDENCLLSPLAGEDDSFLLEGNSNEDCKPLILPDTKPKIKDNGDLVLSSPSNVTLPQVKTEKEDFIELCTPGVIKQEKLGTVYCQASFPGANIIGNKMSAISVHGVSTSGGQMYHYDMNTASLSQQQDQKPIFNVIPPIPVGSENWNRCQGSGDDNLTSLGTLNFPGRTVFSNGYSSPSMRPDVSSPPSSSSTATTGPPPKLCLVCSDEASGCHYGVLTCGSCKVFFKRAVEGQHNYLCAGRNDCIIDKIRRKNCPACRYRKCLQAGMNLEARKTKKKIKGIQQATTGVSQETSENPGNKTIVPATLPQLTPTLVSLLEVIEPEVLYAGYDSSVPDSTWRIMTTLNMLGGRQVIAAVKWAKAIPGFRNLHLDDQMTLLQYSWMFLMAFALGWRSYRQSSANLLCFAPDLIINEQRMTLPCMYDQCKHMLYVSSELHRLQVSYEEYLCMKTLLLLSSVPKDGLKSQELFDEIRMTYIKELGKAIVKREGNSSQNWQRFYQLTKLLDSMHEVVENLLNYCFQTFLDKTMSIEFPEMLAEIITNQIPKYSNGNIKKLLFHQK
As for `CCCCCOC(=O)c1ccccc1C(=O)OCCCCC`, the molecule was called inactive.
In the case of `CCCCCCCCn1sccc1=O`, the half-maximal activity concentration (AC50) was 7.16 µM (active).
For the molecule `CCC[CH2][Sn]([Cl])([CH2]CCC)[CH2]CCC`, the half-maximal activity concentration (AC50) is 0.726 µM (active).
The same measure, in the same setting: for `[Cl-].[Cl-].[Hg+2]` the value was 8.46 µM (active).

Another test concerns the target Nuclear receptor subfamily 1 group I member 2 (Homo sapiens) (UniProt O75469). The test can be described thus: NVS_NR_hPXR: NovaScreen (NVS) Nuclear Receptor Binding Assay for human Pregnane X Receptor (PXR) (AID 2283365).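 Note: a drop in FRET signal versus DMSO baseline means the compound binds.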 In short, it runs like this:
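Human PXR protein, cell-free; compound added, incubated 2 h, TR-FRET read. Signal decrease vs DMSO = binding. Screened 25 uM duplicate, actives re-run as dilution series.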
For the molecule `C[N+](C)(C)CC1CO1` (stereo not given), the outcome was inactive.
As for `CN(C)c1ccc(C(=O)c2ccc(N(C)C)cc2)cc1`, the outcome was inactive.
Regarding `CCNS(=O)(=O)C(F)(F)C(F)(F)C(F)(F)C(F)(F)C(F)(F)C(F)(F)C(F)(F)C(F)(F)F`, the molecule was classed as inactive.
As to `CCCCC(CC)COC(=O)c1ccc(C(=O)OCC(CC)CCCC)c(C(=O)OCC(CC)CCCC)c1` (stereo not given), the result was inactive.
On the same count and under the same terms, next, `CCCCCCCCCCCCCN1CC(C)OC(C)C1` (stereo not given): “inactive”.
Still for that read-out and setting: for `OCCOCCO` the value was “inactive”.

In the next test the target is human Adenosine Transporter (Adot), SLC29A1 (gene 2030) (UniProt Q99808). The test can be described thus: NVS_TR_hAdoT: NovaScreen (NVS) Transporter Assay for human Adenosine Transporter (Adot) (AID 2283368). In short, it runs like this:
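Binding displacement on U937 extracted protein, read 1 h post-dose by filtration and scintillation counting. Primary duplicate test at 25 uM, then singleton concentration series with 50 uM top; DMSO baseline.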
`CCCCCCCCn1sccc1=O`: the AC50 was 16.6 µM (active).
The same measure, in the same setting: for `C[C@]12C=CC3=C4CCC(=O)C=C4CC[C@H]3[C@@H]1CC[C@@H]2O` the value was 35.2 µM (active).
`CCNS(=O)(=O)C(F)(F)C(F)(F)C(F)(F)C(F)(F)C(F)(F)C(F)(F)C(F)(F)C(F)(F)F`: the result was inactive.
Turning to `CCC[CH2][Sn]([Cl])([CH2]CCC)[CH2]CCC`, the half-maximal activity concentration (AC50) was 34.6 µM (active).
Still for that read-out and setting: next, `[Cl-].[Cl-].[Hg+2]`: 5.1 µM (active).
`O=[N+]([O-])C(Br)(CO)CO`: the AC50 is 25 µM (active).

A further test has as its system guinea pig Dopamine Transporter (DAT), gene 100714898. The test can be described thus: NVS_TR_gDAT: NovaScreen (NVS) Transporter Assay for guinea pig Dopamine Transporter (DAT) (AID 2283369).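 Note: active compounds lower bound radioligand signal relative to DMSO.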 The method in brief:
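Scintillation counts of filter-retained radioligand report binding to guinea pig striatal membranes after 2 h. Activity scored as signal loss relative to DMSO, first at 25 uM in duplicate, then in concentration series to 50 uM.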
Consider `CCCCCOC(=O)c1ccccc1C(=O)OCCCCC`, for which the call was inactive.
In the case of `Nc1ccc(N=Nc2ccccc2)cc1`, the AC50 is 15 µM (active).
Same read-out and setting: next, `O=C(Nc1ccccc1)c1ccccc1I`: 12.8 µM (active).
The same measure, in the same setting: next, `CC(C)N(Cc1ccccc1)C(=O)C(C)(C)C`: 13.7 µM (active); `CCC[CH2][Sn]([Cl])([CH2]CCC)[CH2]CCC`: 11.1 µM (active); `[Cl-].[Cl-].[Hg+2]`: 44.2 µM (active).

The target of a further test is Peroxisome proliferator-activated receptor gamma (Homo sapiens) (UniProt P37231). The test can be described thus: NVS_NR_hPPARg: NovaScreen (NVS) Nuclear Receptor Binding Assay for human Peroxisome Proliferator-activated Receptor gamma (PPARg) (AID 2283370). In short, it runs like this:
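Chemicals were tested first in duplicate at 25 uM, then in concentration series if active. Binding to cell-free PPARg protein was measured by fluorescence polarization after 2 h, with loss of signal scored against DMSO.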
Regarding `CCCCCCCCn1sccc1=O`, the half-maximal activity concentration (AC50) is 0.693 µM (active).
Consider `Nc1ccc(N=Nc2ccccc2)cc1`, for which the outcome was inactive.
Same read-out and setting: next, `Cc1cc(N=Nc2ccccc2C)ccc1N`: “inactive”.
Take `C[C@]12C=CC3=C4CCC(=O)C=C4CC[C@H]3[C@@H]1CC[C@@H]2O`: the AC50 is 41.5 µM (active) and the call was inactive.
As to `O=C(Nc1ccccc1)c1ccccc1I`, the molecule was called inactive.
With `CN(C)c1ccc(C(=O)c2ccc(N(C)C)cc2)cc1`, the AC50 is 25 µM (active).
Turning to `CC(C)(O)c1cnn2c(-c3ccc(F)c(-c4c(F)cccc4C#N)c3)cnc2n1`, the result was inactive.
On to `Nc1ccc(Cl)cc1N`, for which the molecule was classed as inactive.
The same measure, in the same setting: for `CCNS(=O)(=O)C(F)(F)C(F)(F)C(F)(F)C(F)(F)C(F)(F)C(F)(F)C(F)(F)C(F)(F)F` the value was “inactive”; for `CC(C)COC(=O)c1ccccc1C(=O)OCC(C)C`, “inactive”; for `O=[N+]([O-])C(Br)(CO)CO`, “inactive”.

The target of another test is human Dopamine Transporter (DAT), SLC6A3 (gene 6531) (UniProt Q01959). The test can be described thus: NVS_TR_hDAT: NovaScreen (NVS) Transporter Assay for human Dopamine Transporter (DAT) (AID 2283374).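 Note: activity means loss of bound radioligand signal relative to DMSO.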 In short, it runs like this: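 Extracted human SLC6A3 protein incubated 1 h with radioligand and test chemical; bound fraction separated on filters and counted. Single 25 uM duplicate screen preceded concentration-response follow-up; positive and negative controls on every plate.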
human Dopamine Transporter (DAT), SLC6A3 (gene 6531), sequence (Q01959 whole entry, looked up): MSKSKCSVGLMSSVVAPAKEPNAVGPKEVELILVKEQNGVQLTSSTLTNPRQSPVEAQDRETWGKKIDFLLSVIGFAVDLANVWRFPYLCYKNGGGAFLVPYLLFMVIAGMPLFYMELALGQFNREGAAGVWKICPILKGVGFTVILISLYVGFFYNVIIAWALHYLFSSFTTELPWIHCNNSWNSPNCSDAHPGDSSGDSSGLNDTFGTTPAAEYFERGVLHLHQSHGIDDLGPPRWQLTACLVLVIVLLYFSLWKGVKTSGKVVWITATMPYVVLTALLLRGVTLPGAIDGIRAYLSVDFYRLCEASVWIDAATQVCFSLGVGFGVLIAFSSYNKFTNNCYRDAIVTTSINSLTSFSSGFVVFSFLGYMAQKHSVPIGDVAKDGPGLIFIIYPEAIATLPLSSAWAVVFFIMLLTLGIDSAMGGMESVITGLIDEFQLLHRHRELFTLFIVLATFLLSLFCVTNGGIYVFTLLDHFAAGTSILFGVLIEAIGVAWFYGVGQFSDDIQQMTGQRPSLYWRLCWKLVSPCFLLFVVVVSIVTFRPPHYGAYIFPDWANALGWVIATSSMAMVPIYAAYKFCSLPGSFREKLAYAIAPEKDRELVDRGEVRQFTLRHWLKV
On to `CCCCCCCCn1sccc1=O`, for which the molecule was called inactive.
In the case of `Nc1ccc(N=Nc2ccccc2)cc1`, the AC50 is 2.24 µM (active).
Still for that read-out and setting: next, `Cc1cc(N=Nc2ccccc2C)ccc1N`: 17.4 µM (active); `CC(C)N(Cc1ccccc1)C(=O)C(C)(C)C`: 6.52 µM (active); `CCC[CH2][Sn]([Cl])([CH2]CCC)[CH2]CCC`: 3.59 µM (active).
On the same count and under the same terms, for `[Cl-].[Cl-].[Hg+2]` the value was 25 µM (active).

One may read the AC50 as the concentration giving half of the maximal activity seen.
